From PubChem
A selection follows.
aSyn 5UTR act – Activators working through SNCA 5'UTR binding (MLPCN). alpha-synuclein 5'UTR reporter, activators screen. activity score, % (tested at 7.5 µM), hits read low. 300,000 compounds, 7.1% hits. AID 1814; in the data active = activity score below about -60%
An asterisk follows results filed as active.

SMILES	aSyn 5UTR act
CC(C)=CC(=O)Nc1nc2ccc([N+](=O)[O-])cc2s1	-83.0*
COc1ccc(C(=O)/C=C/c2ccccc2F)c(OC(=O)c2ccc([N+](=O)[O-])cc2)c1	-228.0*
O=C(NCCS(=O)(=O)N1CCN(c2ccc(F)cc2)CC1)c1ccc(Br)o1	127.2
CC(=O)Nc1ccc(N=C(C2=C(O)c3ccccc3C2=O)c2ccccc2)cc1	-63.7*
COC(=O)CNC(=O)C1(C)C=CCN1C(=O)c1ccccc1 (stereo unspecified)	-73.6*
Cc1ccccc1C(=O)Nc1ccc(N2CCCC2)cc1	-153.5*
O=C(C(Cl)c1ccccc1)N1CCOCC1 (stereo unspecified)	-64.8*
CC(=O)Nc1ccc(NC(=O)c2ccccc2S(=O)(=O)c2ccccc2[N+](=O)[O-])cc1	-81.4*
CCOC(=O)CSc1nc(-c2ccc3c(c2)OCO3)ccc1C#N	-113.0*
Cc1cccc(NC(=O)c2cc(=O)c3ccccc3o2)n1	-132.4*
O=C(NCc1ccc(F)cc1)Nc1ccc(Cl)cc1	-64.8*
FC(F)(F)c1cccc(-c2ccc(-c3csnn3)o2)c1	-84.8*
CC1CCN(C(=O)CSCC(=O)Nc2nc(-c3cccs3)cs2)CC1	-89.3*
O=C(Nc1nc(-c2ccccc2)cs1)Nc1ccc(F)cc1F	-63.4*
O=C(Nc1cccc(S(=O)(=O)N2CCCCCC2)c1)c1ccc2ccccc2n1	-89.0*
Cc1csc(=O)n1CC(=O)OCc1cccc2ccccc12	-90.4*
c1ccc(Nc2nc(-c3ccncc3)cs2)cc1	-151.0*
CC(=O)OCCCN1c2ccccc2Nc2nnc(-c3ccccc3)cc21	-155.3*
CC(=O)Nc1ccc(OCc2ccc3c(c2)OCO3)cc1	-150.6*
Cn1c(S(=O)(=O)Cc2ccc(Cl)cc2)nc2ccccc21	-65.4*
O=C(Nc1ccccn1)c1onc2c1CCCC2	96.4
O=S(=O)(/C(=C/c1ccc(C(F)(F)F)cc1)c1nc2ccccc2[nH]1)c1ccccc1	-61.9*
COC(=O)CCc1sc(Nc2ccccc2)nc1-c1ccc(OC)cc1	-62.0*
Cc1ccc(-c2cc(N)n(-c3ccccc3)n2)cc1	-115.2*
Cc1ccc(/C=C2\SC(=S)N(CCC(=O)N3CCOCC3)C2=O)cc1	-63.8*
SMILES	aSyn 5UTR act
O=C(COc1ccc(Br)cc1CO)Nc1ccccc1F	-180.6*
Cc1c(C(=O)Nc2cccnc2)oc2ccc(Br)cc12	-246.2*
COc1ccc(/C=C2\SC(=O)N(CCC(=O)Nc3ccccc3)C2=O)cc1OC	82.0
O=C(Cc1ccccc1)N/N=C/c1cc(Br)c(Br)o1	-67.6*
CCC(C)c1ccc(N(C(=O)c2ccco2)C(C(=O)NC2CCCC2)c2cccnc2)cc1 (stereo unspecified)	-115.0*
O=C(C1=C[C@@H](c2csc3ccccc23)C[C@@H](OCc2ccc(CO)cc2)O1)N1CCN(Cc2ccc3c(c2)OCO3)CC1	68.8
Cc1cc(C)c2nc(NCCCNC(=S)NCCCN(C)C)c(C#N)cc2c1	96.4
COc1c2c(cc3oc(=O)c4c5ccc(O)cc5oc4c13)OC(C)(C)CC2	-198.8*
Clc1ccc(-c2nnc(-c3cccnc3)o2)cc1	-138.5*
CCn1cnc2cc(NCc3ccc(Cl)cc3)ccc21	-111.0*
Oc1ccc(-c2csc(Nc3ncccn3)n2)c(O)c1	-165.4*
CCc1ccc(NC(=O)c2cnccn2)cc1	-137.7*
NC(=O)c1ccc(NC(=O)c2ccc3c(c2)OCO3)cc1	-138.6*
COCCn1c(C)cc(C(=O)CSc2nc3ccccc3c(=O)n2Cc2ccco2)c1C	-176.1*
COc1ccc(C(=O)CNc2ccccc2C#N)cc1	-93.0*
O=C(CSc1nc2cc(Cl)ccc2o1)Nc1ccc(N2CCOCC2)cc1	-132.9*
O=C1/C(=C/Nc2cccc([N+](=O)[O-])c2)CCc2ccccc21	-186.3*
COCCCNC(=O)Nc1ccc(Br)cc1Cl	-72.2*
CC1(c2ccccc2)CC(c2ccccc2)=Nc2ccccc2N1 (stereo unspecified)	-104.1*
COc1ccc(CC(=O)Nc2ccc(-c3cn4ccc(C)cc4n3)cc2)cc1	-110.0*
S=c1[nH]nc(-c2ccc(Cl)cc2Cl)n1-c1ccccc1	-198.9*
CC(C)Cc1cc(C(=O)Nc2ccc(F)cc2F)no1	-138.6*
COc1ccc2oc(C(=O)NCCC(C)C)c(C)c2c1	-142.8*
CC(C)Cc1cc(C(=O)NCc2cccs2)no1	-164.4*
O=C(Nc1ccc2nsnc2c1)NC1CCCCC1	-196.8*
SMILES	aSyn 5UTR act
Cc1cc(C(=O)CN2C(=O)NC3(CCCCC3C)C2=O)c(C)n1Cc1cccs1 (stereo unspecified)	-164.9*
Cn1c(SCc2ccccc2Cl)nnc1-c1cnccn1	-92.5*
CCc1ccc(OCC(=O)NC2CCCCC2)c(Br)c1	-119.6*
COc1ccc2[nH]c3c(NCc4ccco4)ncnc3c2c1	-112.6*
O=c1cc(-c2ccc3c(c2)OCCO3)oc2ccc(Cl)cc12	-149.4*
Cn1c(SC/C=C/c2ccccc2)nnc1-c1cnccn1	-63.2*
CC(C)c1ccc(NC(=O)N2CCc3ccccc3C2)cc1	-261.1*
Cc1nc2nc(-c3cccnc3)nn2c(C)c1Cl	-74.0*
Cc1ccc2c(c1)C(N1CCCC1=O)CC(c1ccco1)N2 (stereo unspecified)	-171.4*
CN(C)/C=C1\C(=O)N(c2ccc(Cl)c(Cl)c2)CS1(=O)=O	-80.6*
Cc1ccccc1OCc1n(CC(=O)OC2CC(C)CCC2C(C)C)c2ccccc2[n+]1C (stereo unspecified)	84.8
CN(C)c1ccc(/C=C2\CCCCC2=O)cc1	-104.3*
O=C(CSc1nnc(-c2ccco2)n1Cc1ccccc1)c1ccccc1	-104.1*
COc1ccc(C(=O)CCc2ccccc2)cc1	-110.7*
CCN(C)c1ccc(/C=N\n2nnnc2N)cc1	-114.8*
Cc1[nH]c2ccccc2c1C(=O)/C=C/c1ccccc1Cl	-452.8*
COc1cccc2sc(N(CCCN(C)C)C(=O)c3ccc(S(=O)(=O)N4CCCc5ccccc54)cc3)nc12	64.1
C#CCn1cc(/C=N/Nc2nc3ccccc3[nH]2)c2ccccc21	-383.3*
COc1ccccc1C(=O)N1CCN(CCNC(=O)C(=O)Nc2ccc(Br)c(C)c2)CC1	-89.2*
CN(C)C(=O)c1cc(C(=O)c2ccc(C(F)(F)F)cc2)c[nH]1	-151.0*
COc1ccc(NC(=O)c2cc3ccccc3cc2OC)cc1	-167.6*
CCN(CC)CCOC(=O)c1ccc(NC(=O)CCCN2C(=O)S/C(=C/c3ccc(OC)cc3)C2=S)cc1	96.5
COCCOC(=O)c1[nH]c2c(c1C)C(=O)C(C(=O)OC)C(C)C2 (stereo unspecified)	-87.7*
O=C(/C=C/c1ccco1)Nc1ccc(Oc2ccc(Cl)cc2)cc1	-203.2*
CCc1nc2cc3sc(CC)nc3cc2s1	-133.1*
SMILES	aSyn 5UTR act
O=C1c2cccc3c(N4CCCCC4)ccc(c23)C(=O)N1CCO	-119.6*
CN1CCN(c2ccc([N+](=O)[O-])cc2C(=O)c2ccc(Br)cc2)CC1	67.4
O=C(CSc1nnc2c(n1)[nH]c1ccccc12)Nc1ccc2c(c1)OCO2	-79.8*
O=c1cc(Cl)[nH]c(=O)n1CCNc1ncc(C(F)(F)F)cc1Cl	-106.2*
c1ccc2c(CCNc3ncnc4nc[nH]c34)cccc2c1	-91.7*
Cc1ccc(C(=O)/C=C/Nc2ccc([N+](=O)[O-])cc2Br)cc1	-124.4*
O=[N+]([O-])c1ccc(N=NNc2ccccc2)cc1	-138.6*
O=c1oc2ccccc2n1CCCOc1ccccc1	-73.0*
COc1cc(/C=C(\C#N)c2nc3c(s2)CCCC3)ccc1O	-158.3*
COc1ccc(C(=O)Nc2nc3ccc(OC)cc3s2)cc1	-276.6*
CCOC(=O)N1CCN(C(=O)c2ccc(C#CC3(O)CCCCC3)cc2)CC1	-63.8*
